Experimental data reported in the supplement of paper PMC6555819.

Key:
Assay in all cases: PBM binding z-score (relative to random genomic background probes); higher = stronger binding; sequences stand for … in GC…GCGATTGACAGCGTAGAATGAAGG
[1] = system: FXR:RXRa (NR concentration 270 nM, RXRa partner concentration 90 nM)
Procedure, shortened: (§1)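 Each nuclear receptor dimer, without ligand, was incubated for 1 h on custom Agilent 4×180K protein-binding microarrays. Binding was detected with antibodies against each partner (one per run), and scanned fluorescence was regression-normalized. The binding z-scores are referenced to random human genomic background probes.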

[2] = system: LXRa:RXRa (NR concentration 270 nM, RXRa partner concentration 90 nM)
Procedure, shortened: as §1

[3] = system: LXRa homodimer (NR concentration 270 nM)
Procedure, shortened: as §1

[4] = system: LXRb:RXRa (NR concentration 270 nM, RXRa partner concentration 90 nM)
Procedure, shortened: as §1

[5] = system: LXRb homodimer (NR concentration 270 nM)
Procedure, shortened: as §1

[6] = system: PPARa:RXRa (NR concentration 270 nM, RXRa partner concentration 90 nM)
Procedure, shortened: as §1

[7] = system: PPARg:RXRa (NR concentration 180 nM, RXRa partner concentration 90 nM)
Procedure, shortened: as §1

[8] = system: PPARg:RXRa 270nM:90nM, anti-RXR (NR concentration 270 nM, RXRa partner concentration 90 nM)
Procedure, shortened: as §1

[9] = system: PPARg:RXRa 30nM:10nM, anti-RXR (NR concentration 30 nM, RXRa partner concentration 10 nM)
Procedure, shortened: as §1

[10] = system: PPARg:RXRa 90nM:30nM, anti-RXR (NR concentration 90 nM, RXRa partner concentration 30 nM)
Procedure, shortened: as §1

Sequence	PBM binding z-score [1]	PBM binding z-score [2]	PBM binding z-score [3]	PBM binding z-score [4]	PBM binding z-score [5]	PBM binding z-score [6]	PBM binding z-score [7]	PBM binding z-score [8]	PBM binding z-score [9]	PBM binding z-score [10]
ACTCGCAGGACAAAGGTCAGAGCTACGCCAGTGA	3.77	4.15	1.13	3.23	0.178	4.75	7.12	6.87	5.49	6.99
CCTTACGGGTGACTCCAGGTTATAGCATCGGAGT	0.642	5.37	0.839	1.76	-0.486	1.35	0.581	0.491	-0.12	0.123
TCTATTAGTTGATTAGGGCAACAGAAACAGCGGA	0.997	0.779	0.0498	0.646	0.947	1.01	0.317	1.96	3.53	2.85
CGTCCAAGGTCATAGGAGGTCAGTGACGACAGAT	7.82	7.6	4.84	6.12	0.978	6.02	5.6	5.9	2.05	4.62
CCTACTGGGCCATCTGGTCATTGATATCAACGTT	-0.161	-0.364	-0.126	-0.0941	-0.192	0.878	1.09	2.19	0.303	1.69
CCTACTGGGACACGAAAGGTCATTGATTCAGTGA	3.84	4.83	5.13	4.17	0.785	4.65	4.68	4.72	2.24	4.34
CCTACTGGGCCATTCAGAGATCATTGATCATATG	-0.238	-0.231	-0.224	-0.409	-0.653	0.219	0.557	0.204	-0.621	-0.372
CGTCCAAGGTCAGAGACGTCAGTGAATGCCGAGT	4.49	2.77	-0.161	1.87	-0.32	3.7	1.97	2.41	0.132	1.48
CAGACAGGGTCAGCTAGGCCAGAGTAGGGACGGC	4.38	2.22	-0.426	1.75	-0.493	4.34	2.66	2.47	0.42	1.51
AGTTAAAGTTCATCTAGGTAACGTAAGATATGCT	6.36	6.33	5.76	3.75	2.33	4.67	4.77	4.99	2	4.03
AGACCGAGGGCAATGAGTTGATAGCACGGGTGGC	-0.192	-0.0854	-0.495	-0.427	-0.95	0.375	0.499	-0.467	-0.824	-0.435
GCGACTGGGGCAAAGCAGGTTACTATAAGGTTGG	0.109	0.31	-0.478	0.342	-0.602	1.4	1.31	1.5	0.185	1.06
ACTATTAGTTGACTTAGGGCAGCCGATACGACGC	-0.0135	-0.0603	0.0917	-0.372	0.721	-0.383	0.697	0.151	-0.128	0.0745
TAGCCAAGGTCATTGGGCCAGTATAGTACGCATC	7.45	5.57	1.49	4.67	0.952	5.95	6	5.57	2.47	3.59
TCGAATAGGTTACCAATGGGGCATTCAGCTTTCT	0.65	2.61	-0.377	2	-0.392	1.87	0.255	1.75	2.94	2.43
TCGAGTAGGTTAGGGGCATTGAGAATGGCGTCGA	0.089	0.155	-0.182	0.843	-0.13	1.18	0.706	1.97	1.38	1.51
CAGCCTACGTCAGGGCCAGTATAGGAGGAACGTT	-0.299	-0.664	-0.318	-0.547	-1.11	-0.518	0.171	-0.999	-0.483	-0.832
GCTTGTGGATCAAGGTTAAGAAAGACTAAGCTAA	0.286	0.783	-0.433	0.442	-0.254	1.52	0.82	1.79	0.395	1.24
TCATATAGGTAAACATGTGAAAGTCCGTAAGTTA	0.869	0.742	0.308	0.769	0.208	1.58	1.86	2.39	3.92	3.22
AGTACGAGGGCAATGAGTTGATAGCACGGGTGGC	0.396	0.352	-0.477	0.0796	-0.401	0.795	1.08	0.242	-0.0294	0.117
CGAAATAGGTCAGAACAGGACAGTGAAGGATGAT	2.81	2.42	0.564	1.63	0.228	3.89	4.52	4.6	2.18	3.59
ATCTCTAGGTAAGACTGAGTTCAGTGAAGAACGC	0.449	0.657	0.601	0.352	0.691	0.568	-0.0566	0.369	0.167	0.0734
CCGACTGGGGCAAAAAGGTTACCATACCATCCGG	0.468	0.384	-0.0503	1.14	-0.735	2.38	1.48	1.95	0.214	1.25
ATCTCTAGGTAAGACTCAGTTCAGCGAAGAACGC	0.373	0.369	0.471	0.111	0.684	0.278	0.231	0.241	0.0173	0.278
AGAACAAGGGCAATGAGTTGATAGCACGGGTGGC	0.13	0.0784	-0.454	0.0189	0.008	0.573	1.26	0.0922	-0.195	-0.176
